PubChem BioAssay AID652154 (Broad Institute, 2013)
In all, about 360,000 compounds went through this assay and about 4,200 (1.2%) were called active. The sample as a whole holds a higher share of actives than the screen did. A number with no mark means an inactive call.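 The calls were made as follows: active = mean replicate inhibition at least 60% with every replicate also reaching 60%; inconclusive = only one of the two criteria is met; inactive = mean below 60% and not all replicates reaching 60%.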

Experiment: PAX8 transcriptional activity inhibition in RMG-I – RMG-I cells, luciferase, single concentration, primary screen (AID 652154);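 also: luciferase light reporting Pax8 driven TPO promoter activity; plate controls were median of neutral control wells for no effect and mitoxantrone controls for full effect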
Settings: RMG-I TPO-luciferase reporter, SteadyGlo, 24 h; at 12.6 µM; stronger effect = higher value

Point of comparison: C[C@@H]1CCCCO[C@H](CN(C)S(=O)(=O)c2cn(C)cn2)[C@@H](C)CN([C@@H](C)CO)C(=O)c2cc(NC(=O)c3ccncc3)ccc2O1, inhibition -1.88%. Against it:
- CO[C@@H]1CN(C)C(=O)c2ccc(NC(=O)C3CCC3)cc2OC[C@H](C)N(C(=O)CN(C)C)C[C@H]1C — lower, -10.4%
- COc1cccc(CNC(=O)C[C@H]2CC[C@@H](NC(=O)C3CCC3)[C@@H](CO)O2)c1 — lower, -6.76%
- O=C(Cc1ccccc1)N1C[C@@H]2[C@H](c3ccccc31)[C@@H](CO)N2C(=O)C1CC1 — higher, 6.8%
- O=C(c1ccccc1)N1C[C@@H]2[C@H](c3ccccc31)[C@@H](CO)N2Cc1cc(F)ccc1F — higher, 28%
- Cc1ccc(S(=O)(=O)N(C)C[C@H]2OCCCC[C@H](C)Oc3ccc(N(C)C)cc3C(=O)N([C@H](C)CO)C[C@@H]2C)cc1 — higher, 32%
- O=C(C[C@@H]1C[C@@H]2c3cc(NC(=O)NC4CCCC4)ccc3O[C@@H]2[C@H](CO)O1)NCC(F)(F)F — lower, -19.4%
- CNC[C@H]1OCCCC[C@@H](C)Oc2ccc(NC(=O)c3ccncc3)cc2C(=O)N([C@H](C)CO)C[C@H]1C — lower, -8.2%
- O=S(=O)(NC1CCCCC1N1CCCCC1)c1ccc(Cl)cc1 (configuration not stated) — higher, 7.52%
- COc1ccc(N2CCN(C3CCCCC3NS(=O)(=O)c3ccccc3)CC2)cc1 (configuration not stated) — higher, 19.3%
- C[C@@H]1CN([C@@H](C)CO)C(=O)c2cc(NC(=O)CCN3CCOCC3)ccc2O[C@H]1CN(C)C(=O)NC1CCCCC1 — lower, -13.4%
- C[C@@H]1CN([C@@H](C)CO)C(=O)c2cc(-c3cncnc3)cnc2O[C@H]1CN(C)Cc1cncnc1 — lower, -3.91%
- CN(C)C(=O)c1cccc(-c2ccc([C@H]3[C@@H](CO)N4C(=O)CN(C(=O)C5CC5)C[C@@H]34)cc2)c1 — lower, -11.3%
- Cc1cccc(N(Cc2ccccc2)C(=O)c2ccccc2F)c1 — higher, 3.65%
- CCCCC(O)(CCCC)C(=O)NN(C(=O)CCl)c1ccccc1 — higher, -1.33%
- CN1c2ccc(-c3cccc(F)c3)cc2[C@@H]2[C@@H](CCN2C(=O)Nc2ccccc2F)[C@@H]1CO — higher, 39.3%
- CC(C)NC(=O)Nc1ccc2c(c1)C(=O)N([C@H](C)CO)C[C@H](C)[C@H](CN(C)Cc1ccc(C(=O)O)cc1)OCCCC[C@@H](C)O2 — higher, 2.34%
- O=C(NCc1ccncc1)c1ccc(NS(=O)(=O)c2cccc([N+](=O)[O-])c2)cc1 — higher, -1.39%
- Cc1ccccc1OS(=O)(=O)c1cccc([N+](=O)[O-])c1 — lower, -23.3%
- COc1ccc(NC(=O)N[C@H]2CC[C@H](CCn3cc(-c4ccccc4F)nn3)O[C@H]2CO)cc1 — lower, -4.51%
- CO[C@H]1CN(C)C(=O)c2ccc(NS(=O)(=O)c3cn(C)cn3)cc2OC[C@@H](C)N(CC2CC2)C[C@H]1C — lower, -11.1%
- O=C(CC(=O)N/N=C\c1ccc(F)cc1)NCCc1ccccc1 — higher, 16.1%
- O=C(NC(Cc1c[nH]c2ccccc12)C(=O)N/N=C/c1ccc(Br)cc1)c1cccs1 (configuration not stated) — lower, -2.62%
- CC(=O)c1ccc(S(=O)(=O)N2CCC(Oc3ccc(-n4cnnn4)cc3)CC2)cc1 — lower, -37.6%
- CC(=O)c1ccc(S(=O)(=O)N2CCC3(CC2)OCCO3)cc1 — lower, -17.6%
- COc1ccc(S(=O)(=O)Nc2ccc3c(c2)C(=O)N([C@H](C)CO)C[C@H](C)[C@H](CN(C)S(=O)(=O)c2ccc(Cl)cc2)O3)cc1 — lower, -6.19%
- CC(C)C#Cc1ccc2c(c1)O[C@@H](CN(C)Cc1ccncc1)[C@@H](C)CN([C@@H](C)CO)S2(=O)=O — lower, -12.5%
- COc1ccc([Si](C)(C)[C@@H]2[C@@H](CCO)O[C@]3(C(=O)N(Cc4cccc(N5CCCCC5=O)c4)c4ccccc43)[C@H]2C)cc1 — higher, 3.33%
- COc1ccc(-c2ccc([C@@H]3[C@@H](CO)N4C(=O)CN(Cc5ccccc5)C[C@@H]34)cc2)cc1 — lower, -17%
- O=C(CC1CC1)N1[C@@H]2CN(S(=O)(=O)c3ccccc3F)c3ccccc3[C@@H]2[C@@H]1CO — lower, -3.48%
- O=C(C1=C[C@@H](c2ccccc2)C[C@@H](OCCCCO)O1)N1CCN(Cc2ccccc2)CC1 — higher, 2.95%
- COc1cc(C2CC(=O)Oc3cc(OC)c(OC)c(OC)c32)cc(OC)c1OC (configuration not stated) — lower, -2.9%
- COc1cc(C(=O)CCc2ccc3c(c2)OCO3)cc(OC)c1OC — lower, -6.52%
- Cc1ccccc1S(=O)(=O)N1[C@@H]2CNC[C@H]1C2c1ccc(-c2cccnc2)cc1 (some centres not stated) — higher, 19.3%
- CC(C)C(C)NC(=O)COc1nc2ccccc2nc1N(C)C1CCCCC1 (configuration not stated) — higher, 0.996%
- CC(C)c1cc(C(=O)NC2CCCCCC2)c2ccccc2n1 — lower, -9.13%

With CC[n+]1cc(C)ccc1/C=C/c1ccc(N(C)C)cc1 the inhibition was 86.7% (active).
For Oc1c(Cl)cc(Cl)c(Cl)c1Cc1c(O)c(Cl)cc(Cl)c1Cl, the inhibition was 107% (active).
For O=S(=O)(NC1CCCCC1N1CCN(c2ccccc2F)CC1)c1ccccc1 (configuration not stated), the inhibition was 101% (active).
For CCCC(O)(CCC)C(=O)NN(C(=O)CCl)c1cccc(C)c1, the inhibition was 76.1% (active).
In the case of CCCCCCCCn1c2c(c(=N)c3c1CCC3)CCCC2, the inhibition is reported as 96.6% (active).
With N/C(=N\OS(=O)(=O)c1cccc([N+](=O)[O-])c1)c1ccncc1 the inhibition was 134% (active).
In the case of O=C(Cc1c[nH]c2ccccc12)N/N=C/c1cccc(F)c1, the inhibition is reported as 73.6% (active).
With CC(=O)c1ccc(S(=O)(=O)N2CCN(C(=O)/C=C/c3ccc4ccccc4n3)CC2)cc1 the inhibition was 79.4% (active).
In the case of COc1ccc([Si](C)(C)[C@@H]2[C@@H](CCO)O[C@]3(C(=O)N(Cc4ccccc4)c4ccc(N5CCC5=O)cc43)[C@H]2C)cc1, the inhibition is reported as 101% (active).
With COc1cc(C2c3cc4c(cc3C(O)C3COC(=O)C23)OCO4)cc(OC)c1OC (configuration not stated) the inhibition was 77.3% (active).
For CN(c1ccc2nc3ccccc3c(=O)n2n1)C1CCCCC1, the inhibition was 86% (active).
